# Among all 13,000 compounds or so, about 3,200 (25%) showed an effect of 50% or more. This is one part of the list.
# Tested on: P. falciparum stage V gametocytes
# Set-up: BacTiter-Glo ATP luminescence viability of purified stage V gametocytes in 384-well plates, per cent inhibition versus DMSO
# Settings: 48 h, 5 µM; inhibitor
row,Compound,% Inhibition
1,COc1ccccc1Cn1ccnc1SCC(=O)Nc1cccc(C(F)(F)F)c1 [TCMDC-124737],-18.32%
2,O=C(CN1CCN(S(=O)(=O)C=Cc2ccccc2)CC1)Nc1cc(C(F)(F)F)ccc1Cl [TCMDC-124538],-9.823%
3,COc1ccc(CCN2CCC(Nc3nc4ccccc4n3CCc3ccc(OC)cc3)CC2)cc1 [TCMDC-123918],9.396%
4,O=C(Nc1ccc(Cl)cc1)Nc1ccc(Cn2ncc(N3CCCNCC3)c(Cl)c2=O)cc1 [TCMDC-133331],-14.26%
5,COc1ccc(CNCCc2cccs2)cc1-c1ccc(OC)c(S(=O)(=O)NCCN2CCCC2)c1 [TCMDC-132476],71.75%
6,CC(=O)Nc1nc(C(=O)Nc2cccc(-c3ccc(-c4nc5c(C)cccc5[nH]4)cc3)c2)cs1 [TCMDC-137123],80.9%
7,CC[C@H](C)CNC(=O)c1cncc(-c2ccc(CNC3Cc4ccccc4C3)cc2)c1 [TCMDC-134240],-0.9583%
8,O=S(=O)(NCCN1CCCC1)c1ccc(-c2ccc(CNCc3ccsc3)cc2)cc1F [TCMDC-132288],40.86%
9,COc1ccc2c(=O)c(I)c(C)[nH]c2c1 [TCMDC-138141],64.56%
10,COc1ccc2nccc([C@@H](O)CN3CCC(NCc4nc5c(C#N)cccc5[nH]4)CC3)c2c1 [TCMDC-141116],-34.83%
11,CCCOc1ccc(NC(=O)c2cccs2)cc1Cl [TCMDC-141129],16.1%
12,Cc1ncccc1C(=O)Nc1ccc(-c2cccc(-c3nc4c(C)cccc4[nH]3)c2)cc1 [TCMDC-136862],-37.31%
13,O=C(NCC1CC1)C1CCN(C(c2ccccc2)c2nc3ccccc3s2)CC1 (stereo not shown) [TCMDC-135523],-36.83%
14,Cc1onc(-c2ccccc2)c1-c1nc(NCc2ccccc2Cl)no1 [TCMDC-134205],-12.6%
15,CNC(=O)C1Cc2c([nH]c3cc(Cl)ccc23)C2(CCN(CCc3ccccc3)CC2)N1 (stereo not drawn) [TCMDC-141299],-88.09%
16,CCCCCNc1nc2nc(N)nc(N)c2nc1-c1ccccc1 [TCMDC-141983],-14.59%
17,CN(C)CCNCc1ccc(-c2ccc3c(Nc4ccc(F)cc4Cl)ccnc3c2)o1 [TCMDC-138449],71.06%
18,CN1CCC(C(=O)Nc2cccc(-c3cccc(-c4nc5ccc(F)cc5[nH]4)c3)c2)CC1 [TCMDC-132181],91.35%
19,CCOC(=O)c1ccc(COc2ccc(C)nc2)cc1 [TCMDC-131377],0.9057%

# From paper PMC4552634, “A New Set of Chemical Starting Points with Plasmodium falciparum Transmission-Blocking Potential for Antimalarial Drug Discovery” (PLoS ONE, 2015)
